HT1080 IDH1KD tx = kills HT-1080 cells with IDH1 knockdown. HT-1080 IDH1 knockdown viability, ATP luminescence, 48 h. Potency, µM (series often up to 46.1 µM), for inactives: at the top dose activity, negative = toxicity, usual class: cytotoxic. AID 686971. 360,000 tested, 2% active;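 further: potency means the concentration at half of the fitted maximal effect; 0% = DMSO wells and -100% = cell-free medium wells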
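CellTiter-Glo luminescence after 48 h compound exposure at 37 degrees C of IDH1-knockdown HT-1080 cells in 5% FBS RPMI. %Activity scaled between DMSO wells and cell-free media wells, with curves fitted and assigned curve classes.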
ELG1 DNA repair = blocks ELG1-dependent DNA repair in HEK293T cells. HEK293T ELG1-luciferase reporter, luminescence, 16 h; DNA damage induced by 5-fluorouridine. Potency, µM (titrated, usually from 46.1 µM), for the others: top-dose activity change, negative = inhibition, most hits filed as inhibitors. 330,000 tested, 2.3% active; further: potency means the concentration at half of the fitted maximal effect; nearly all actives have a fitted effect of over 55% in size
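Overnight (16 hr) co-exposure of 2,000 cells/well to 5-fluorouridine and compound at 37 °C preceded detection. Luciferase was quantified via ONE-Glo luminescence; loss of signal denotes inhibition.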
DT40 TDP1 CPT = growth inhibition of DT40 Tdp1-/-;hTDP1 cells with camptothecin (screen for TDP1 inhibitors) | AID 686979 | chicken DT40 Tdp1-/-;hTDP1 cells + 20 nM CPT, ATP luminescence, 48 h | 420,000 tested, 12% active | Potency, µM (series often up to 46.2 µM), for the others: at the highest dose activity change, negative = growth inhibition, actives largely listed as inhibitors; further: potency means the concentration at half of the fitted maximal effect; nearly all actives have a fitted effect of over 55% in size
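Cell growth measured by CellTiter-Glo luminescence after a minimum 48 h, 37 C compound exposure with 20 nM CPT in Tdp1-knockout DT40 cells stably expressing hTDP1, seeded 400/well; qHTS titration format.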
TDP1 cell noCPT = qHTS for Inhibitors of human tyrosyl-DNA phosphodiesterase 1 (TDP1): qHTS in cells in absence of CPT; Potency, µM (top dose mostly 46.2 µM), without a hit: top-dose activity change, negative = growth inhibition, most hits filed as inhibitors; AID 686978, 2013; 420,000 tested, 15% active; DT40 Tdp1-/- hTDP1 cells, no CPT, ATP luminescence, 48 h; further: potency means the concentration at half of the fitted maximal effect; nearly all actives have a fitted effect of over 55% in size
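Compound effects on proliferation are scored in DT40 Tdp1-/-;hTDP1 cells in the absence of CPT. ATP levels (CellTiter-Glo luminescence) are recorded after a ≥48 hr, 37 °C incubation.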
IL1B secr inh = inhibitors of inflammasome signaling (IL-1 beta secretion). THP-1 LPS/ATP IL-1B secretion, AlphaLISA, 16 h; active compounds read low. activity change, % at 57.5 µM. 360,000 tested, 4.7% active; in the data active means activity change below about -50%; inconclusive means mostly about -30% to -49%
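THP-1 cells pretreated 1 hr with compounds (up to 57.5 uM final), then stimulated with LPS (250 ng/mL final) plus ATP (1.25 mM final); secreted IL-1B measured by AlphaLISA after 16 hr, decreased signal indicating inhibition.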
HT1080-NT tox = kills 2HG-producing HT-1080-NT fibrosarcoma cells; 360,000 tested, 1.6% active; AID 686970; HT-1080-NT fibrosarcoma viability, CellTiter-Glo ATP luminescence, 48 h; Potency, µM (doses to about 46.1 µM), for the others: at the top dose activity, negative = less viability, usual class: cytotoxic;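 further: NT is the 2HG producing partner of a matched IDH1 knockdown line; potency means the concentration at half of the fitted maximal effect; 0% = DMSO-treated cells and -100% = media-only wells without cells; nearly all actives have a fitted effect of over 55% in size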
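Compounds were tested in concentration-response format on HT-1080-NT cells for 48 hours at 37 degrees C. Cell viability came from CellTiter-Glo luminescence; curves were classified by r2, response magnitude and activity.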
Active calls of the source: *; ! = a repeat was not active. Hits are enriched below; roughly 19% of the tested compounds scored in any of these assays. Unless noted, the call rests on the fitted dose curve; in most records, active means well fitted curve in the direction sought with a large enough effect; inconclusive means small, poorly fitted or top-dose-only effect, or another doubt; inactive means no such curve, though single readings can be large; an effect the other way counts as inactive or inconclusive. Unless noted, on the % scale 0 is the no-effect control and ±100 the full control effect.

CCCN1C(=O)c2[nH]nc(-c3ccccc3O)c2C1c1ccc(OCc2ccccc2)c(OC)c1 (stereo unspecified) was read as DT40 TDP1 CPT 16µM* and TDP1 cell noCPT 16µM*.
Screening Cc1ccc(NC(=O)CSC2=Nc3ccccc3C3=NC(Cc4ccccc4)C(=O)N23)cc1C (stereo unspecified) returned DT40 TDP1 CPT 9.2µM* and TDP1 cell noCPT 13µM*.
Screening COc1ccc2c(c1)c1c(c(=O)n(Cc3ccccc3)c(=O)n1Cc1ccccc1Cl)n2C returned DT40 TDP1 CPT 7% and TDP1 cell noCPT -9%.
`Cc1c(C(=O)NCc2ccccc2)oc2ccc(S(=O)(=O)N3CCCC3)cc12` gave HT1080 IDH1KD tx inconclusive, ELG1 DNA repair 15µM*, DT40 TDP1 CPT inconclusive, TDP1 cell noCPT inconclusive, IL1B secr inh -7 and HT1080-NT tox -21%.
For O=C(c1ccccc1)N(Cc1cccc(Br)c1)C1CCS(=O)(=O)C1 (stereo unspecified) the results were HT1080 IDH1KD tx 15%, ELG1 DNA repair 13%, DT40 TDP1 CPT -3%, TDP1 cell noCPT 3%, IL1B secr inh 0 and HT1080-NT tox -3%.
Cc1cc(Nc2cccc([N+](=O)[O-])c2)c2ccccc2n1 was read as HT1080 IDH1KD tx inconclusive, ELG1 DNA repair -12%, DT40 TDP1 CPT inconclusive, TDP1 cell noCPT inconclusive, IL1B secr inh 0 and HT1080-NT tox -24%.
Cc1ccc(N2CCN(C(=O)c3c(C)oc4ncnc(N5CCOCC5)c34)CC2)c(C)c1 was read as DT40 TDP1 CPT inconclusive and TDP1 cell noCPT -27%.
For COc1cccc(Nc2nc3ccccc3n3nnnc23)c1 the results were HT1080 IDH1KD tx -7%, ELG1 DNA repair -20%, DT40 TDP1 CPT inconclusive, TDP1 cell noCPT inconclusive, IL1B secr inh 15 and HT1080-NT tox -10%.
Screening O=[N+]([O-])c1cc(CN2CCN(c3cccc(C(F)(F)F)c3)CC2)c2cccnc2c1O returned HT1080 IDH1KD tx inconclusive, ELG1 DNA repair inconclusive, DT40 TDP1 CPT 0.92µM*, TDP1 cell noCPT 1.5µM*, IL1B secr inh 108 and HT1080-NT tox inconclusive.
CC(C)N(C)c1ncnc2c1ncn2[C@H]1CN(Cc2cccs2)C[C@@H](CO)O1 was read as HT1080 IDH1KD tx 15%, DT40 TDP1 CPT inconclusive, TDP1 cell noCPT inconclusive, IL1B secr inh 10 and HT1080-NT tox -1%.
For COc1cccc(CN2CCN(CC(=O)Nc3ccccc3Cl)CC2)c1 the results were HT1080 IDH1KD tx -8%, ELG1 DNA repair 13µM*, DT40 TDP1 CPT inconclusive, TDP1 cell noCPT 16µM*, IL1B secr inh -7 and HT1080-NT tox -6%.
Screening C[C@H]1CN([C@@H](C)CO)C(=O)c2cccc(NC(=O)c3ccncc3)c2O[C@H]1CN(C)C(=O)Nc1ccccc1 returned HT1080 IDH1KD tx 1%, ELG1 DNA repair 1%, DT40 TDP1 CPT inconclusive, TDP1 cell noCPT inconclusive, IL1B secr inh 0 and HT1080-NT tox 10%.
CCN(CC)c1nc(-c2ccc(C(=O)NN)cc2)nc(-c2ccc(C(=O)NN)cc2)n1 was read as HT1080 IDH1KD tx -5%, ELG1 DNA repair 3%, DT40 TDP1 CPT -10%, TDP1 cell noCPT -24%, IL1B secr inh 6 and HT1080-NT tox -11%.
COc1ccc(-c2c(-c3ccc4c(c3)OCO4)noc2C)cn1 was read as HT1080 IDH1KD tx -11%, ELG1 DNA repair inconclusive, DT40 TDP1 CPT inconclusive, TDP1 cell noCPT 11µM*!, IL1B secr inh -3 and HT1080-NT tox -9%.
Screening Cc1ccc2nc3c(cc(C#N)c(=O)n3-c3nnc(SCc4ccccc4)s3)c(=O)n2c1 returned DT40 TDP1 CPT -24% and TDP1 cell noCPT -17%.
